From PubChem BioAssay AID1159580 (chemical genetic matrix, 2015)
“And” between values parts separate entries of the source, which are not always exact repeats. Identical values can stand only once. Hit rate of the full screen: of about 5,500 compounds, about 2,000 (36%) were called active. Inconclusive results (about 18%) are left out. No stated cut-off is given here; in the data, active means normalized growth mostly below about 0.91 (no sharp cut-off); inconclusive means no clear call, values can overlap the other calls; inactive means mostly above about 0.92. The list shows a part of the results.

Assay: chemical genetic growth profiling, strain panel (AID 1159580);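 further: tested at 20 µM; growth read once vehicle control cultures reached saturation at 30 °C; 1 = growth at the plate median or of vehicle wells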
Conditions: S. cerevisiae deletion strains, growth OD

Measured: normalized growth

Cc1ncc(CNC(=O)N(CCCl)N=O)c(N)n1
inactive: locus YAL013W, strain DEP1, stronger effect = lower value 1.01 and 1 | locus YAL021C, strain ccr4, stronger effect = lower value 0.948 | locus YAL026C, strain drs2, stronger effect = lower value 1.02 | locus YAL030W, strain snc1, stronger effect = lower value 1.01 | locus YAL040C, strain CLN3, stronger effect = lower value 0.981 | locus YBL061C, strain skt5, stronger effect = lower value 1.01 | locus YBR009C, strain hhf1, stronger effect = lower value 0.992 | locus YBR021W, strain FUR4, stronger effect = lower value 0.994 | locus YBR023C, strain chs3, stronger effect = lower value 1 | locus YBR171W, strain sec66, stronger effect = lower value 1.02 | locus YBR229C, strain ROT2, stronger effect = lower value 1.03 | locus YBR231C, strain swc5, stronger effect = lower value 1.03 | locus YBR279W, strain paf1, stronger effect = lower value 1 | locus YCL011C, strain gbp2, stronger effect = lower value 1 | locus YCL016C, strain dcc1, stronger effect = lower value 0.978 | locus YCL029C, strain bik1, stronger effect = lower value 0.985 | locus YCL061C, strain MRC1 (second series), stronger effect = lower value 1 | locus YCL061C, strain MRC1, stronger effect = lower value 0.999 | locus YCL069W, strain vba3, stronger effect = lower value 1.01 | locus YCR088W, strain abp1, stronger effect = lower value 1.01 | locus YDL005C, strain med2, stronger effect = lower value 1.01 | locus YDL035C, strain GPR1, stronger effect = lower value 1 | locus YDL040C, strain nat1, stronger effect = lower value 1.02 | locus YDL074C, strain BRE1, stronger effect = lower value 1.02 | locus YDL101C, strain DUN1, stronger effect = lower value 1.01 | locus YDL134C, strain PPH21, stronger effect = lower value 1.03 | locus YDL185W, strain tfp1, stronger effect = lower value 0.985 | locus YDL192W, strain arf1, stronger effect = lower value 0.997 | locus YDR001C, strain nth1, stronger effect = lower value 1.01 | locus YDR069C, strain doa4, stronger effect = lower value 1.02 | locus YDR101C, strain arx1, stronger effect = lower value 0.983 | locus YDR137W, strain rgp1, stronger effect = lower value 1.04 | locus YDR150W, strain NUM1, stronger effect = lower value 1.03 and 0.998 | locus YDR159W, strain sac3, stronger effect = lower value 1.08 | locus YDR162C, strain NBP2, stronger effect = lower value 1 | locus YDR195W, strain ref2 0.993 | locus YDR297W, strain sur2, stronger effect = lower value 1.02 | locus YDR318W, strain mcm21, stronger effect = lower value 1 | locus YDR334W, strain swr1, stronger effect = lower value 1.02 | locus YDR335W, strain msn5, stronger effect = lower value 1.01 | locus YDR363W, strain ESC2, stronger effect = lower value 1 | locus YDR388W, stronger effect = lower value 0.986 | locus YDR392W, strain spt3, stronger effect = lower value 0.917 | locus YDR502C, strain sam2, stronger effect = lower value 0.99 | locus YEL003W, strain gim4, stronger effect = lower value 1.01 | locus YEL037C, strain rad23, stronger effect = lower value 1.01 | locus YEL061C, strain CIN8 (second series), stronger effect = lower value 1.01 | locus YEL061C, strain CIN8, stronger effect = lower value 1.02 | locus YER002W, strain NOP16, stronger effect = lower value 1 | locus YER015W, strain faa2, stronger effect = lower value 0.982 | locus YER016W, strain bim1, stronger effect = lower value 1.02 | locus YER110C, stronger effect = lower value 0.979 | locus YER111C, strain swi4, stronger effect = lower value 1.01 | locus YER155C, strain BEM2 (second series), stronger effect = lower value 1.03 | locus YER155C, strain BEM2, stronger effect = lower value 1 | locus YER167W, strain BCK2, stronger effect = lower value 1.01 | locus YFR010W, strain ubp6, stronger effect = lower value 1.01 | locus YGL078C, strain dbp3, stronger effect = lower value 0.991 | locus YGL086W, strain mad1, stronger effect = lower value 1 | locus YGL167C, strain pmr1, stronger effect = lower value 1 | locus YGL173C, strain kem1, stronger effect = lower value 1.01 | locus YGL227W, strain vid30, stronger effect = lower value 1.01 | locus YGL240W, strain doc1, stronger effect = lower value 1.01 | locus YGL248W, strain PDE1, stronger effect = lower value 1.02 | locus YGL253W, strain hxk2, stronger effect = lower value 1.01 | locus YGR078C, strain PAC10, stronger effect = lower value 1.01 | locus YGR135W, strain pre9, stronger effect = lower value 1 | locus YGR229C, strain SMI1, stronger effect = lower value 0.994 | locus YGR252W, strain gcn5, stronger effect = lower value 0.976 | locus YHR013C, strain ard1, stronger effect = lower value 1 | locus YHR027C, strain rpn1, stronger effect = lower value 1.04 | locus YHR030C, strain SLT2, stronger effect = lower value 1.02 and 0.958 | locus YHR079C, strain IRE1 (second series), stronger effect = lower value 0.984 | locus YHR079C, strain IRE1, stronger effect = lower value 0.957 | locus YHR094C, strain hxt1, stronger effect = lower value 0.989 | locus YHR129C, strain ARP1, stronger effect = lower value 1.02 | locus YHR142W, strain chs7, stronger effect = lower value 1.01 | locus YHR200W, strain rpn10, stronger effect = lower value 0.988 | locus YIL066C, strain RNR3, stronger effect = lower value 1.02 | locus YIL073C, strain SPO22, stronger effect = lower value 0.994 | locus YIL125W, strain kgd1, stronger effect = lower value 0.995 | locus YIR030C, strain dcg1, stronger effect = lower value 0.987 | locus YJL092W, strain hpr5, stronger effect = lower value 0.978 | locus YJL095W, strain BCK1 (second series), stronger effect = lower value 1.03 | locus YJL095W, strain BCK1, stronger effect = lower value 0.999 and 0.951 | locus YJL115W, strain asf1, stronger effect = lower value 1.01 | locus YJL129C, strain trk1, stronger effect = lower value 1.03 | locus YJL134W, strain LCB3, stronger effect = lower value 1.02 | locus YJL154C, strain vps35, stronger effect = lower value 1.01 | locus YJL164C, strain tpk1, stronger effect = lower value 0.988 | locus YJL166W, strain qcr8, stronger effect = lower value 1.01 | locus YJL168C, strain set2, stronger effect = lower value 0.99 | locus YJL187C, strain SWE1 (second series), stronger effect = lower value 1.02 | locus YJL187C, strain SWE1, stronger effect = lower value 0.993 | locus YJR043C, strain POL32, stronger effect = lower value 0.902 | locus YJR066W, strain TOR1, stronger effect = lower value 0.901
